Common to all, as to experiment: NCI-60 one-dose screen, 48 h (100 = growth as untreated, 0 = no growth, -100 = all killed)
Common to all, as to details: 10 µM

For test [1], the system named is HCT-15 colon.
Test [2] has as its system SNB-19 CNS.
Test [3] relates to U251 CNS.
Test [4] deals with PC-3 prostate.
Test [5] deals with SK-MEL-5 melanoma.
For test [6], the system named is UACC-62 melanoma.
Test [7] has as its system LOX IMVI melanoma.
The subject of test [8] is SK-MEL-28 melanoma.
Test [9] relates to HT29 colon.
Test [10] concerns SNB-75 CNS.

This is part of a sample that, as a whole, favours compounds with a hit. Of some 83,000 tested, about 20% had one in any assay.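 Plates (96-well) were seeded with cells, treated with compound at one concentration, and incubated for 48 hours before percent growth was determined.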 Values without a mark were called inactive. Active and inactive are the calls of the source. How the source made its calls: active means growth percent below 10; inactive means the rest.

For the compound `CC(C)(O)CCl`, the growth was 102% in test [1]; 102% in test [2]; 103% in test [3]; 102% in test [4]; 104% in test [5]; 102% in [6]. For the same compound, the growth in [7] is 104%; in test [8] it was 110%.
Turning to `CN1C(C(=O)Nc2ccccn2)=C(O)c2sc(Cl)cc2S1(=O)=O`, the growth in [1] was 112%; in [9], 103%; in test [3], 95.4%; in test [4], 87.9%; in [5] it was 102%; in test [6], 92.4%. Further, the results for the growth in [7] and in [8] were 96% and 102%, respectively.
For `CC(C)(C)c1ccc(S(=O)(=O)N[C@H]2CC[C@H]3[C@@H]4CCc5cc(OS(=O)(=O)O)ccc5[C@H]4CC[C@]23C)cc1`, the growth in test [1] is 35.4%; in test [10] it was 61.6%; in test [2] it was 92.3%; in test [4], 27.5%; in test [5], 52.5%; in test [6] it was 62%. In test [8], the growth was 77.5%.
On to `N#Cc1c(N)nc(-c2cc(F)cc(C(F)(F)F)c2)nc1-c1ccccc1F`, for which the growth in test [1] was 67.4%; in test [9] it was 39.7%; in test [3] it was 19.5%; in test [4] it was 81.4%; in test [5], 93.6%; in [6] it was 84%. The growth in test [7] is 54%; in test [8] it was 75.9%.
As for `COc1cc(N)c2ncccc2c1SC`, the growth in [1] was 112%; in test [10], 91%; in test [2] it was 99%; in test [3] it was 102%; in [4], 101%; in [5] it was 107%. Moreover, the figures for the growth in test [6] and in test [8] were 110% and 106%, respectively.
Regarding `COc1cc(/C=C/c2cc(/C=C/c3ccc(O)c(OC)c3)nc(N)n2)ccc1O`, the growth in test [9] was -76.2% (active); in [10] it was 5.5% (active); in [2], 23.2%; in test [3], 2.97% (active); in test [4], 13%; in test [5], -18.4% (active). The growth was -57.7% (active) in test [6], -16.1% (active) in test [7] and 9.55% (active) in test [8].
For `Cc1ccc(C(C)C)c(O)c1NC(=O)OC(C)C`, the growth in [1] is 92.2%; in test [10], 77.5%; in test [2] it was 99.4%; in test [3], 105%; in [4] it was 85.5%; in test [5], 97.6%. For the same compound, the growth in test [6] is 92%; in [7], 99.4%; in [8] it was 101%.
Turning to `CC1=CC2C(C(O)CC3(C)C2CC(C)C32OCOC23COCO3)C2(C)C/C(=C/O)C(=O)C=C12` (centres undefined), the growth in test [1] is -24.2% (active); in [9], 3.89% (active); in test [2], 56%; in test [4], 31.7%; in test [5], 44.2%; in test [6], 30.4%. For the same compound, the growth in [7] was -60.9% (active); in [8], 66.3%.
For the compound `Cc1c[nH]c(=O)n(Cc2nnc(CCC(=O)c3nc4ccccc4[nH]3)o2)c1=O`, the growth was 8.43% (active) in test [9]; -33% (active) in [10]; 33.2% in test [2]; 16.6% in test [3]; 19.3% in test [4]; 13.2% in test [5]. Moreover, the results for the growth in [6], in test [7] and in test [8] were 41%, 35.6% and 40.9%, respectively.
With `COc1ccc(NC(=O)C2CC3C=CC2C3)c([N+](=O)[O-])c1` (centres undefined), the growth in test [1] was 97.1%; in test [9] it was 101%; in test [2], 91.9%; in [3], 98.4%; in test [4] it was 94.9%; in test [5], 96%. In addition, the results for the growth in test [6] and in test [8] were 96.5% and 98.1%, respectively.
Turning to `CCN(CC)CCCC(Nc1c2ccc(Cl)cc2nc2ccc(OC)cc12)c1ccc(F)cc1` (centres undefined), the growth is 1.06% (active) in [1]; 5.7% (active) in test [9]; 45.7% in test [2]; -29% (active) in test [3]; -95.7% (active) in test [5]; 109% in [6]. In addition, the growth in test [7] was -73.2% (active); in [8] it was -83.5% (active).
With `Cc1ccc2nc(Cl)c(-c3nc4ccccc4o3)cc2c1`, the growth is 79.4% in test [1]; 102% in test [9]; 93.2% in test [2]; 102% in test [3]; 79.8% in test [4]; 88.7% in test [5]. Besides, the growth was 94.9% in [6], 82.8% in [7] and 104% in test [8].
Regarding `COc1ccc(/C=c2\sc3n(c2=O)C(c2cc(OC)c(OC)c(OC)c2)C=C(c2ccc(OC)c(OC)c2)N=3)cc1OC` (centres undefined), the growth in test [1] is 90.3%; in test [10], 76.2%; in test [2], 89.9%; in test [3] it was 98.9%; in [4], 86.6%; in test [5], 83.4%. Moreover, the growth in test [6] is 85.6%; in [7], 93.8%; in test [8], 104%.
In the case of `Cc1cc(Cl)ccc1Nc1nc(C(F)(F)F)ccc1C(=O)N/N=C/c1c(Cl)cccc1Cl`, the growth is 9.11% (active) in test [1]; 3.29% (active) in test [9]; 13.5% in [2]; -1.74% (active) in [3]; -13.7% (active) in test [4]; -85.4% (active) in [5]. For the same compound, the results for the growth in [6], in [7] and in test [8] were -12.9% (active), 10% and 24.7%, respectively.
`CN1C(=O)C2(Nc3cc(Cl)ccc3S2)c2cc(Cl)ccc21` (centres undefined): the growth in [9] is 101%; in test [10], 69.2%; in test [2], 97.2%; in [3], 93.2%; in test [4], 73.7%; in test [5] it was 84.9%. Besides, the growth in test [6] was 69.9%; in test [7], 78.8%; in test [8] it was 101%.
Regarding `CCOC(=O)c1cc(C(=O)c2cc(OC)cc(OC)c2)n2ncc3ccccc3c12`, the growth in test [9] was 2.01% (active); in [10] it was -10% (active); in test [2], 46.8%; in [3], -13.4% (active); in [4], 31.7%; in [5] it was 18.7%. Moreover, the growth in [6] is 41.7%; in [7] it was 9.99% (active); in test [8], 63%.
On to `COC(=O)C1OC1c1cc([N+](=O)[O-])ccc1OC` (centres undefined), for which the growth was 103% in [1]; 117% in test [9]; 110% in [2]; 96% in test [4]; 98.8% in test [5]; 106% in [6]. Also, the growth in [7] is 93.4%; in [8], 109%.
For the compound `Cc1cc(NC(=O)c2ccc(C)c(Nc3nccc(-c4cccnc4)n3)c2)cc(-n2cnc(C)c2)c1`, the growth in test [1] is 58.6%; in test [9] it was -18.6% (active); in test [2], 66.6%; in test [4], 61.4%; in [5], 65.7%; in test [6], 44.6%. Besides, the growth was 2.11% (active) in [7] and 41.5% in test [8].
Consider `CC(C)(C)c1ccc(S(=O)(=O)N[C@H]2CC[C@H]3[C@@H]4CCc5cc(O)c([N+](=O)[O-])cc5[C@H]4CC[C@]23C)cc1`, for which the growth in test [1] was 87.9%; in test [9], 70%; in test [4] it was 47.4%; in test [5] it was 83.5%; in [6], 84.2%; in test [8], 77%.
Turning to `CC(=O)Nc1ccc(CC[C@H]2CCC/C=C/[C@@H]3C[C@H](O)C[C@H]3[C@H](O)/C=C/C(=O)O2)cc1`, the growth in test [1] is 9.69% (active); in test [9], -26.2% (active); in test [3], 15.2%; in test [4], 18.9%; in test [5], -88.6% (active); in test [6], 18.7%. The growth was -64.9% (active) in [7] and 6.75% (active) in test [8].
Turning to `COc1ccc(-c2n[nH]nc2-c2cc(OC)c(OC)c(OC)c2)cc1`, the growth was 25.8% in test [1]; 4.38% (active) in test [9]; 1.61% (active) in test [3]; 23.4% in test [4]; -53.9% (active) in test [5]; 38.4% in test [6]. Further, the growth is 9.46% (active) in [7] and 64.4% in [8].
For `O=C1/C(=C/c2cccc(F)c2)Cc2ccccc21`, the growth in test [1] was 93.7%; in test [9], 94.6%; in test [2] it was 98.7%; in test [4], 90%; in test [5], 99.4%; in test [6], 99.2%. The growth in test [7] is 96.7%; in [8], 105%.
For the compound `IC(I)I`, the growth in [1] is 101%; in [9], 115%; in test [2], 106%; in [3] it was 102%; in test [4], 109%; in test [5], 104%. Moreover, the results for the growth in [6] and in [8] were 88.9% and 109%, respectively.
For `Cc1ccc(NCCN(C)CC(C)O)c2c(=O)c3ccc(Cl)cc3sc12` (centres undefined), the growth in test [1] is 21.2%; in test [9] it was -27% (active); in test [2], 55%; in test [3], 8.57% (active); in [4], 48.2%; in test [5] it was 46.9%. In addition, the growth in test [6] is -68.7% (active); in test [8] it was -53.5% (active).
For `O=c1c(Br)ccc(Br)cc1Br`, the growth in [1] was -32.8% (active); in test [9], -41.6% (active); in [2], 86.6%; in test [4], -24.7% (active); in [5], 32.4%; in [6], -5.1% (active). Moreover, the growth in [7] was -76.9% (active); in [8] it was -53.4% (active).
On to `COc1cc(-c2nn(-c3cccc(NC(=O)CCN4CCN(Cc5ccccc5)CC4)c3)cc2-c2ccncc2)ccc1Cl`, for which the growth in [9] is -20.2% (active); in test [10], -10.3% (active); in test [2] it was 39.9%; in test [3], 6.53% (active); in test [4], 7.06% (active); in test [5], -95.3% (active). The growth in test [6] was 10.7%; in [7], -88.6% (active); in test [8] it was -85.4% (active).
Turning to `COc1ccc(-c2n[nH]nc2-c2cc(OC)c3c(c2OC)OCO3)cc1`, the growth in [1] is 35.5%; in [9], 4.41% (active); in [2] it was 51.8%; in [3], 13.8%; in test [5], 6.78% (active); in test [6], 40.6%. Besides, the growth is 37% in [7] and 63% in [8].
On to `COc1cc(-c2ccc[nH]2)[nH]c1/C=C1\N=C(C)C(C(=O)NC(C)C)=C1C`, for which the growth was 8.9% (active) in [1]; -13.7% (active) in test [10]; 74.5% in test [2]; 31.4% in test [3]; -88.4% (active) in test [5]; -33.5% (active) in test [6]. Besides, the figures for the growth in test [7] and in [8] were -62.6% (active) and 44%, respectively.
On to `CS(=O)(=O)c1nccc(-c2c(-c3cccc(OCCc4ccccc4)c3)nc3sccn23)n1`, for which the growth was 108% in test [1]; 99.7% in [9]; 92.6% in test [2]; 99.4% in test [3]; 86.9% in [4]; 78.3% in test [5]. For the same compound, the figures for the growth in test [6], in [7] and in [8] were 85.9%, 94.2% and 112%, respectively.
On to `CCOC(=O)C1C(C(=O)OCC)C2C(=O)C3C(C(=O)OCC)C(C(=O)OCC)C3C(=O)C12` (centres undefined), for which the growth in test [1] is 103%; in test [9] it was 105%; in [2] it was 96.4%; in test [4], 97.6%; in [5], 100%; in [6] it was 101%. The growth in [8] is 105%.
For `Cc1cc(SCc2ccccc2)nc(N)n1`, the growth in [1] is 104%; in test [2] it was 92.1%; in [3], 118%; in test [4] it was 111%; in test [5], 117%; in test [6], 87.5%. Besides, the values for the growth in [7] and in test [8] were 103% and 106%, respectively.

The record behind these values is PubChem BioAssay (NCI).
